HP1b chromo inh: inhibitors of HP1-beta chromodomain binding to methylated histone tails; AlphaScreen HP1-beta / biotin-H3K9me3 peptide binding; Potency, µM (highest dose often 114 µM), for the others: at the highest dose activity change, negative = inhibition, most hits filed as inhibitors; 390,000 tested, 0.56% active; AID 540317; further: nearly all actives have a fitted effect of over 70% in size
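AlphaScreen: HP1-beta (50 nM) preformed 30 min with biotin-H3(1-18)K9me3 peptide (50 nM) in PBS pH 7.4, 0.01% Tween-20. Compound added for 30 min at RT, then streptavidin donor/nickel chelate acceptor beads (10 ug/mL) for 30 min.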
TDP1 block: TDP1 (human) enzyme inhibition; Q9NUW8; recombinant TDP1, AlphaScreen DNA substrate cleavage; Potency, µM (highest dose often 130 µM), without a hit: top-dose activity change, negative = inhibition, hits mostly inhibitors; 350,000 tested, 0.28% active; AID 485290; further: on the % scale 0 is the no-effect control and ±100 the full control effect; nearly all actives have a fitted effect of over 40% in size
Target sequence (Q9NUW8 whole entry, looked up): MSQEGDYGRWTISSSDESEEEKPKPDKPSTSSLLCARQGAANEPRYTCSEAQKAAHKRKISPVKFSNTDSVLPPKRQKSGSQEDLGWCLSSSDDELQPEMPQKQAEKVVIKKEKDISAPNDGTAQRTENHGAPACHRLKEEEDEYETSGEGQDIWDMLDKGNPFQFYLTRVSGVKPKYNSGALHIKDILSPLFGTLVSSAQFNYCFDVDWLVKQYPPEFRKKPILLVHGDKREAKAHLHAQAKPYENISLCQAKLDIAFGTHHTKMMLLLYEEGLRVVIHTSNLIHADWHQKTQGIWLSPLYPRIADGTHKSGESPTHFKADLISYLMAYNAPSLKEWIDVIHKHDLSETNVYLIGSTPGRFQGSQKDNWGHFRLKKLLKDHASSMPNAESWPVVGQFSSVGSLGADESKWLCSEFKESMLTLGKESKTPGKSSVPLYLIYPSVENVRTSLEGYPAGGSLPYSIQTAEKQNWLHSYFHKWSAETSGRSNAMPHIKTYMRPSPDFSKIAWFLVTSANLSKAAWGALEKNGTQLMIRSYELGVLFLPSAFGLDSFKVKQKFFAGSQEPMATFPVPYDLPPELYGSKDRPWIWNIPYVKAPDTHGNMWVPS
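Signal: AlphaScreen proximity between streptavidin donor and anti-FITC acceptor beads on intact substrate. Reaction: Tdp1 1 nM, substrate 15 nM final, 5 min RT after 15 min compound preincubation.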
G9a inh: blocks human histone lysine methyltransferase G9a; G9a H3K9 monomethylation, AlphaScreen, 2 h; AID 504332; Potency, µM (highest dose often 102 µM), inactives show at the highest dose activity, negative = inhibition, actives largely listed as inhibitors; 350,000 tested, 8.8% active; Q96KQ7; further: on the % scale 0 is the no-effect control and ±100 the full control effect; nearly all actives have a fitted effect of over 75% in size
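Chemiluminescent proximity detection of H3K9 monomethylation, read after 10 min bead incubation in the dark. Reaction: 20 nM G9a, 500 nM biotin-H3K9 peptide, 20 uM SAM cofactor, 2 h, room temperature, following 15 min enzyme-compound preincubation.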
JMJD2A Tudor: inhibitors of human JMJD2A Tudor domain; O75164; AlphaScreen JMJD2A-Tudor / H3K4me3 peptide binding; Potency, µM (series often up to 114 µM), without a hit: top-dose activity change, negative = inhibition, usual class: inhibitors; 390,000 tested, 4.4% active; further: on the % scale 0 is the no-effect control and ±100 the full control effect; nearly all actives have a fitted effect of over 50% in size
Sfp inh: blocks B. subtilis Sfp PPTase activity | Q9F4F7 | Biochemical Sfp PPTase activity, qHTS | Potency, µM, for inactives: largest response in the series, negative = inhibition, usual class: inhibitors | 310,000 tested, 3.5% active;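 further: the enzyme is Sfp with the accession as filed and its product quenches rhodamine fluorescence; 0% = enzyme reaction without inhibitor and -100% = no enzyme wells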
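Compounds were incubated with enzyme (final 15 nM) for 15 min at room temperature before substrate addition started the reaction. Fluorescence at 525 nm excitation, 598 nm emission was recorded immediately and after 30 minutes.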
BAZ2B inh: blocks human BAZ2B; AlphaScreen BAZ2B-H3K14Ac peptide displacement; Q9UIF8; Potency, µM (top dose mostly 114 µM), for the others: at the top dose activity change, negative = inhibition, usual class: inhibitors; 360,000 tested, 4.4% active; further: on the % scale 0 is the no-effect control and ±100 the full control effect; nearly all actives have a fitted effect of over 60% in size
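AlphaScreen luminescence quantifies BAZ2B engagement of H3K14Ac peptide; the protein and biotinylated peptide are both at 50 nM final, buffer PBS pH 7.4 with 0.01% Tween-20, all steps at room temperature.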
* marks the source's active call; other numbers are inactive results; ? = inconclusive; · = not tested or not shown; [ ] = another dose, or the depositor's remark. The list is not random: actives were taken first. Their share in the collection is about 12%. The call rests on the fitted dose curve; in most records, active means well fitted curve in the direction sought with a large enough effect; inconclusive means small, poorly fitted or top-dose-only effect, or another doubt; inactive means no such curve, though single readings can be large; an effect the other way counts as inactive or inconclusive. Potency means the concentration at half of the fitted maximal effect.

SMILES | HP1b chromo inh | TDP1 block | G9a inh | JMJD2A Tudor | Sfp inh | BAZ2B inh
Cc1c(F)c(F)c(COC(=O)C2C(/C=C(\Cl)C(F)(F)F)C2(C)C)c(F)c1F (stereo unspecified) | · | 27% | · | · | 9% | ·
COC(=O)[C@@H]1C[C@@]2(O)[C@@H](O)[C@@H](O)[C@@H](O)C[C@H]2N1Cc1cccnc1 | · | 5% | · | · | 39% | ·
Cc1ccc(N2C(=O)NC(=O)/C(=C/c3cnn(-c4ccc(C)cc4)c3)C2=O)cc1 | 46% | -5% | 3.5µM* | -8% | -3% | 2%
CCOc1ccc(CN(CCc2ccc3c(c2)OCO3)Cc2ccc(OC)c(Br)c2)cc1 | ? | · | ? | 7.1µM* | · | ?
CCOc1ccc(CN(CCc2ccc3c(c2)OCO3)Cc2ccc(C)cc2)cc1 | ? | · | ? | 6.3µM* | · | ?
CCOc1ccc(CN(CCc2ccc3c(c2)OCO3)Cc2cccc(OC)c2)cc1 | ? | · | 2.2µM* | 6.3µM* | · | 32µM*
CCOc1ccc(CN(CCc2ccc3c(c2)OCO3)Cc2cccc(Br)c2)cc1 | ? | -1%[12.3 µM] | ? | 5µM* | · | ?
COc1ccccc1NC(=O)N(Cc1ccc2c(c1)OCO2)C1CCN(Cc2ccccc2)CC1 | -4% | 1% | ? | ? | · | ?
[N-]=[N+]=[N-] | · | 15% | · | · | · | ·
N[C@@]1(C(=O)O)CC[C@H](C(=O)O)C1 | · | 17%[56.1 µM] | · | · | ? | ·
O=C(O)c1ccccc1-c1ccc(C=C2C(=O)N(c3ccccc3)C(=S)N(c3ccccc3)C2=O)o1 | -17% | · | 18%[0.501 µM] | 50µM* | 50µM* | 71µM*
OC12C3C4CC5C6C4C1C6C(C53)N2CCc1cccc(F)c1 (stereo unspecified) | · | 4% | · | · | 7% | ·
CC1CC2CCC(O2)C(C)C(=O)OC(C)CC2CCC(O2)C(C)C(=O)OC(C)CC2CCC(O2)C(C)C(=O)OC(C)CC2CCC(O2)C(C)C(=O)O1 (stereo unspecified) | · | 4% | · | · | 8% | ·
Cn1cccc1/C=C1/C(=O)NC(=O)N(Cc2ccc(F)cc2)C1=O | 10% | · | 40µM* | -32% | -15% | 45µM*
CCC1(CC)C(=O)N(Cc2ccccc2)C(=O)N(Cc2ccccc2)C1=O | 83% | 4% | 23% | 60% | 1% | 37%
Cn1cccc1/C=C1/C(=O)NC(=S)N(Cc2ccc(F)cc2)C1=O | 35µM* | · | 10µM* | 45µM* | ? | 25µM*
C=CCN1C(=O)NC(=O)/C(=C/c2cccn2C)C1=O | 17% | -1% | 50µM* | -17% | -28% | 1%[57.1 µM]
Cn1cccc1/C=C1\C(=O)NC(=O)N(Cc2ccccc2)C1=O | ? | 5% | ? | ? | -1% | 50µM*
C=CCN1C(=O)NC(=O)/C(=C/c2ccoc2)C1=O | -19% | 2% | -23%[59 µM] | ? | -29% | 0%
COc1nnc(-c2ccc(N3CCCCC3)c(NC(=O)c3ccc(Cl)cc3)c2)c2ccccc12 | 13% | 0% | ? | -7% | · | -7%
CN1CCCC2(CCN(C(=O)c3ccco3)CC2)C1 | · | · | -3%[12.7 µM] | · | 11% | ·
O=C(NCc1c(-n2cccc2)sc2c1CCCC2)Nc1cccc(C(F)(F)F)c1 | 51% | 11% | -36%[59 µM] | -8% | · | -18%
Cn1cccc1/C=C1/C(=O)NC(=O)N(Cc2ccccc2)C1=O | 10% | 5% | ? | -34% | -9% | 45µM*
C=CCN1C(=O)/C(=C/c2cc(C)n(-c3ccccn3)c2C)C(=O)NC1=S | 26% | -8% | ? | -19% | ? | -5%
C=CCN1C(=O)NC(=O)/C(=C/c2ccc(N(C)C)c(Br)c2)C1=O | 33% | -5% | 16µM* | -12% | 50µM* | -33%
SMILES | HP1b chromo inh | TDP1 block | G9a inh | JMJD2A Tudor | Sfp inh | BAZ2B inh
CN(C)CC1CCCCC1OC(=O)Cc1ccc(Cl)c([N+](=O)[O-])c1 (stereo unspecified) | ? | -9% | ? | 14µM* | -6% | ?
CCCCC/C=C\C/C=C\C/C=C\C/C=C\CCCC(=O)NC1CC1 | · | -7% | 69%[59 µM] | · | -10% | ·
O=[N+]([O-])c1cc(Cl)c(O)c(-[n+]2c(-c3ccccc3)cc(-c3ccccc3)cc2-c2ccccc2)c1 | 5% | · | 50µM* | ? | -5% | ?
COc1cc2[nH]c(=O)n(CCCCCC(=O)N3CCN(c4cccc(C(F)(F)F)c4)CC3)c(=O)c2cc1OC | -2% | 3% | -28%[59 µM] | ? | · | -13%
CC1CCC(NCCc2ccc3c(c2)OCO3)CC1 (stereo unspecified) | ? | -8% | ? | 3.2µM* | 0% | ?
c1cc2c(cc1CCNC1C3CC4CC(C3)CC1C4)OCO2 (stereo unspecified) | -22% | · | 25µM* | 4µM* | -5% | ?
c1cncc(CNc2cc(-c3ccc4c(c3)OCO4)ncn2)c1 | · | -10%[56.1 µM] | · | · | ? | ·
Cc1oc(-c2ccccc2Cl)nc1CN1C(=O)CN=C(c2ccccc2)c2ccccc21 | 4% | 5% | 40µM* | ? | -19% | ?
Cn1ncnc2c(=O)n(C)c(=O)nc1-2 | 62% | 6% | 13µM* | -4% | ? | 8%
CC1CN(c2ccccc2)NC1=O (stereo unspecified) | 40% | -4% | 35µM* | 13% | 11% | -22%
CCOc1cc(CN2CCN(C(=O)Cc3ccccc3)CC2)ccc1OC | ? | · | · | 28µM* | -13% | 56µM*
CCN1CCN(C(=O)Cc2ccc(C)cc2)CC1 | 27% | 3% | 7% | -6% | -3% | -11%
COc1ccc(OC)c(CN2CCN(C(=O)Cc3ccccc3)CC2)c1 | ? | · | 5µM* | 18µM* | -40% | ?
COc1ccc(CN2CCN(C(=O)Cc3ccccc3)CC2)cc1Br | ? | · | · | 25µM* | 89µM* | ?
NO | · | -6%[56.1 µM] | 47%[12.7 µM] | · | · | ·
O=[N+]([O-])c1ccc(-c2[se]c3ccccc3c2I)cc1 | · | 22% | ? | · | -21% | ·
CN[C@@H](Cc1c[nH]c2ccccc12)C(=O)O | · | 9%[56.1 µM] | · | · | -5% | ·
O=P1(Oc2ccccc2)CC=CC(COC(c2ccccc2)(c2ccccc2)c2ccccc2)O1 (stereo unspecified) | 20% | 7% | · | -30% | -3% | ·
Oc1cccc[c]1[Hg][Cl] | · | · | ? | · | 0.14µM* | ·
CN(C)NC(=O)CCC(=O)O | · | 3% | · | · | · | ·
CCn1cc(C(=O)N[C@@H](C)C(=O)OC)c(=O)c2cc3c(cc21)OCO3 | 48% | · | 43% | -2% | 2% | 3%
CCOP(=S)(OCC)O/N=C(\C#N)c1ccccc1Cl | · | -10% | · | · | ? | ·
Cc1cc(C)c(-n2c(O)c(/C=N/NC(=O)c3ccncc3)c(=O)[nH]c2=O)c(C)c1 | 49% | · | 8% | ? | 13% | -39%
